Measured values reported in PubChem BioAssay AID2014 (Sanford-Burnham Center for Chemical Genomics, 2009).
“And” between values parts separate entries of the source, which are not always exact repeats. Equal entries are not always repeated. Among all 290,000 compounds or so, about 3,000 (1%) were called active. How the calls were made is not given here. The list comes from a sample in which actives are over-represented; it also holds similar structures and randomly drawn compounds.

Molecular target: Polyadenylate-binding protein 1 (Homo sapiens) (UniProt P11940)
Assay: PABP poly(A) RNA binding inhibitors, primary screen, biochemical, fluorescence polarization, uHTS (AID 2014);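 further: calls also rest on retests at 20 µM and on dose response follow-up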
Details: stronger effect = higher value

Polyadenylate-binding protein 1 (Homo sapiens), sequence (P11940 whole entry, looked up): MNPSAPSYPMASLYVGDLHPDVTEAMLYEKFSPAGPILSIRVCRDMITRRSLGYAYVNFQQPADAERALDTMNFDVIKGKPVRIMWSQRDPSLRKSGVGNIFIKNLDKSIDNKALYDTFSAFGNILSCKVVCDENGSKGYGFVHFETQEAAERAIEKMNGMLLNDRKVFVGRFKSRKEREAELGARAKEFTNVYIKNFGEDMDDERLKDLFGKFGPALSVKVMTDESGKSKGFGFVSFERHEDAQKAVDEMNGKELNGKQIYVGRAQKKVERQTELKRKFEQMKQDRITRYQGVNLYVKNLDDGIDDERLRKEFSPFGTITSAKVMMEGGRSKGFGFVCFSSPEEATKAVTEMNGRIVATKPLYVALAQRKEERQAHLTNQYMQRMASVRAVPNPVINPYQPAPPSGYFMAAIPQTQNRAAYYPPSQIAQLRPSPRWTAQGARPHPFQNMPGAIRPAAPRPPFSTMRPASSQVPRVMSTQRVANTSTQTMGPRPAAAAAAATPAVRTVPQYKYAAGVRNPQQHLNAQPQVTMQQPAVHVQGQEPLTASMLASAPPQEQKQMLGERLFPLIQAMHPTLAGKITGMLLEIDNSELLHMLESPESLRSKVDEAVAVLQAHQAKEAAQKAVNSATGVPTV

Cn1c(=O)n(Cc2ccco2)c(=N)c2c3c(sc21)CCCC3
inhibition (at 35 µM): 8.4% (inactive)

COc1ccc(CCN(C)C(=O)C2CCCN(Cc3ccc(OC)c(OC)c3)C2)cc1OC (configuration not stated)
inhibition (at 35 µM): 11.9% (inactive) and 7% (inactive)

Cc1cc(NC(=O)CN2CCCC(C)C2)n(-c2nc3ccccc3s2)n1 (configuration not stated)
inhibition (at 35 µM): 5.3% (inactive)

COc1ccc(NS(=O)(=O)c2cc(NC(=O)/C=C/c3cc(OC)c(OC)c(OC)c3)ccc2N2CCCCC2)cc1
inhibition (at 35 µM): -9.8% (inactive)

C=CCn1c(SCc2ccccc2)nc2c1c(=O)[nH]c(=O)n2C
inhibition (at 35 µM): -1.9% (inactive)

COc1ccccc1N1CCN(S(=O)(=O)c2ccc(Cl)cc2)CC1
inhibition (at 35 µM): -9.7% (inactive)

COc1cccc(NC(=S)NCc2ccco2)c1
inhibition (at 35 µM): 3.2% (inactive)

Cc1cccc(NC(=O)c2sc3nc(N4CCOCC4)c4c(c3c2N)CCCC4)c1
inhibition (at 35 µM): 4.1% (inactive)

COc1ccc(C(=O)C2CCCN(C(=O)c3cc(C)on3)C2)cc1F (configuration not stated)
inhibition (at 35 µM): -11.7% (inactive)

CCc1nc2cccnc2n1-c1ccc(C(=O)O)cc1
inhibition (at 35 µM): 73.7% (active)
inhibition (confirmation repeats, at 20 µM): 87.5%

O=C(N/C(=C\c1ccc([N+](=O)[O-])cc1)C(=O)N1CCCCC1)c1ccco1
inhibition (at 35 µM): 4.9% (inactive)

Cc1nc2c(c(=O)n1Cc1ccco1)c1nc3ccccc3nc1n2Cc1ccccc1
inhibition (at 35 µM): 57.3% (active)

COc1ccc(CN2CCCC(CNC(=O)c3ccc(F)cc3)C2)cc1OC (configuration not stated)
inhibition (at 35 µM): 79.6% (active)
inhibition (confirmation repeats, at 20 µM): 74.7%

CC1(C(=O)NCCc2c[nH]c3ccccc23)C=CC2(CCCCC2)N1C(=O)c1ccccc1 (configuration not stated)
inhibition (at 35 µM): 4.3% (inactive)

CCSc1nc(O)c(C(c2cccc(OC)c2)c2c(O)nc(SCC)[nH]c2=O)c(=O)[nH]1
inhibition (at 35 µM): 8.4% (inactive)

COc1ccccc1NC(=O)Nc1nnc(Cc2ccc(F)cc2)s1
inhibition (at 35 µM): -15% (inactive)

O=C(N/N=C/c1cccc([N+](=O)[O-])c1)c1ccncc1
inhibition (at 35 µM): -0.6% (inactive)

O=C1CCCC(O)=C1N=Nc1ccc(S(=O)(=O)N2CCOCC2)cc1
inhibition (at 35 µM): 14.4% (inactive)

CC1CCCN(CCCNC(=O)CN2C(=O)COc3ccc(S(=O)(=O)N4CCOCC4)cc32)C1 (configuration not stated)
inhibition (at 35 µM): 2.3% (inactive)

O=C(COC(=O)C12CC3CC(CC(C3)C1)C2)NCc1ccco1
inhibition (at 35 µM): 26% (active)
inhibition (confirmation repeats, at 20 µM): 62.4%

Cc1cc(C)c2nc(NC(=O)C3CCCO3)sc2c1 (configuration not stated)
inhibition (at 35 µM): -13.4% (inactive)

NS(=O)(=O)c1ccc(-c2ccc(/C=C3\SC(=O)NC3=O)o2)cc1
inhibition (at 35 µM): 7.1% (inactive)

O=C(NCc1ccccn1)c1ccc2nc(-c3ccco3)c(-c3ccco3)nc2c1
inhibition (at 35 µM): 77.7% (active)

COc1ccccc1NC(=O)c1cc(N2C(=O)C3C4CCC(C4)C3C2=O)ccc1Cl (configuration not stated)
inhibition (at 35 µM): 1.6% (inactive)

CC(Cc1ccccc1)C(=O)N(C)Cc1ccccc1 (configuration not stated)
inhibition (at 35 µM): 2% (inactive)

COc1ccc(Cl)cc1NC(=O)CCS(=O)(=O)c1cc2c(cc1C)NC(=O)CO2
inhibition (at 35 µM): -1.1% (inactive)

CCOc1ccc(-n2cnnn2)cc1S(=O)(=O)N1CCC(C)CC1C (configuration not stated)
inhibition (at 35 µM): 74.4% (active)
inhibition (confirmation repeats, at 20 µM): 87.6%

Clc1ccccc1CSc1nnc(-c2ccco2)c(-c2ccco2)n1
inhibition (at 35 µM): 82.6% (active)
inhibition (confirmation repeats, at 20 µM): 87.4%

COc1ccc(-c2csc(Cc3nc(O)cs3)n2)cc1
inhibition (at 35 µM): 70.4% (active)
inhibition (confirmation repeats, at 20 µM): 52.3%

O=C(COC(=O)CCC(=O)c1cccs1)NCc1ccco1
inhibition (at 35 µM): 35.9% (inactive)
inhibition (confirmation repeats, at 20 µM): 32.9%

Cc1ccc2cc(C)c(N3CCN(c4ccc(F)cc4)CC3)nc2c1
inhibition (at 35 µM): -13.2% (inactive)

COC(=O)c1c(NC(=O)c2c(Cl)cnn2C)sc(C)c1C
inhibition (at 35 µM): -5.8% (inactive)

COC(=O)c1sccc1NC(=O)COc1ccc(Cl)cc1
inhibition (at 35 µM): 81% (active)
inhibition (confirmation repeats, at 20 µM): 58.4%

O=C(CCC1CCN(C(=O)c2cccc(Cl)c2F)CC1)Nc1ccccc1
inhibition (at 35 µM): -10.6% (inactive)

CC(C)=N/N=C1/NC(=O)C(Cc2ccccc2)S1 (configuration not stated)
inhibition (at 35 µM): 4.2% (inactive)

Cc1cc(C)nc(N/N=C/c2ccncc2)n1
inhibition (at 35 µM): 2% (inactive)

O=C(Nc1cccnc1Cl)c1cc(-c2ccccc2O)on1
inhibition (at 35 µM): -6.2% (inactive)

COc1ccc(-c2cc(C(=O)N3CCN(Cc4ccc5c(c4)OCO5)CC3)on2)cc1OC
inhibition (at 35 µM): 6.7% (inactive)

CC(C)c1ccc(C(=O)NCCCc2ccccc2)cc1
inhibition (at 35 µM): -0.9% (inactive)

CCOC(=O)C(Cc1ccccc1)NC(=O)CCC(=O)c1ccc(OC)cc1 (configuration not stated)
inhibition (at 35 µM): -2.7% (inactive)

C/C(=N\NC(=O)CC(C)C)c1c(C(F)(F)F)[nH]n(-c2nc3ccccc3s2)c1=O
inhibition (at 35 µM): -1.1% (inactive)

COc1ccc(Cc2nnc(SCC(=O)Nc3ccc(C)c(C)c3)o2)cc1OC
inhibition (at 35 µM): -6.8% (inactive)

C=CCNc1nnc(SCC(=O)N2CCCCC2)c2ccccc12
inhibition (at 35 µM): 116% (active)
inhibition (confirmation repeats, at 20 µM): 56.4%

Cc1c(-c2cccc(Cl)c2)nc2ccccc2c1C(=O)OCC(=O)N(C)C1CCS(=O)(=O)C1 (configuration not stated)
inhibition (at 35 µM): 6.7% (inactive)

Cc1ccnc2nc(C(=O)Nc3nnc(-c4ccccc4)o3)nn12
inhibition (at 35 µM): -1.8% (active)
inhibition (confirmation repeats, at 20 µM): 82.4%

O=C(CN1CCCC1)N1CCN(c2ccccc2)CC1
inhibition (at 35 µM): 0.4% (inactive)

CC(=O)N1CCSc2ccc(S(=O)(=O)N3CCC(C)CC3)cc21
inhibition (at 35 µM): 0% (inactive)

COC(=O)Cc1ccc(NC(=S)NCc2ccc(Cl)cc2)cc1
inhibition (at 35 µM): 1.5% (inactive)

CS(=O)(=O)c1ccc2c(c1)SC1=NC(=O)/C(=C/c3ccco3)C(=N)N12
inhibition (at 35 µM): 91% (active)

N#Cc1cccc(CN2CCC(=O)N([C@H](CO)c3ccccc3)CC2)c1
inhibition (at 35 µM): 5.7% (inactive)

O=C(NCCCc1ccccc1)c1cc(COc2c(F)cccc2F)on1
inhibition (at 35 µM): -3.7% (inactive)

COc1ccccc1CN1CC(C(=O)NCCc2cn[nH]c2)CCC1=O (configuration not stated)
inhibition (at 35 µM): 27% (inactive)

S=C(NCc1ccc2c(c1)OCO2)NCc1ccco1
inhibition (at 35 µM): 2.5% (inactive)

CN(C(=O)COC(=O)c1nc(Cl)ccc1Cl)C1CCS(=O)(=O)C1 (configuration not stated)
inhibition (at 35 µM): 1.3% (inactive)

COc1cc2c(cc1O)[C@H](Cc1ccc(Oc3cc(C[C@@H]4NCCc5cc(OC)c(O)cc54)ccc3O)cc1)NCC2
inhibition (at 35 µM): 0.1% (active)
inhibition (confirmation repeats, at 20 µM): 91.3%

Nc1nc(-c2ccccc2)cc(-c2ccccc2)n1
inhibition (at 35 µM): 9.3% (inactive)

CCOc1ccc(-n2c(O)c(/C=N/Nc3nc(C)cc(C)n3)c3ccccc3c2=O)cc1
inhibition (at 35 µM): 9% (inactive)

Cn1cccc1/C=C1\SC(=O)N(CC(=O)Nc2ccc(F)cc2)C1=O
inhibition (at 35 µM): 2.5% (inactive)

O=C1CCCC2=C1C(c1cccs1)CC(=O)N2c1ccc(F)cc1 (configuration not stated)
inhibition (at 35 µM): -1.2% (inactive)

Cc1cccc(OCC(O)Cn2c(N3CCCCC3)nc3c2c(=O)[nH]c(=O)n3C)c1 (configuration not stated)
inhibition (at 35 µM): -7.3% (inactive)

CC1CCCCN1C(=O)CCS(=O)(=O)Cc1ccccc1 (configuration not stated)
inhibition (at 35 µM): 9.6% (inactive)

COCCCNc1nc2c(-c3cccc(C)c3)nnn2c2ccc(Cl)cc12
inhibition (at 35 µM): 3.2% (inactive)

COc1cccc(/C=C2\Sc3ccc(C(=O)NCC4CCCO4)cc3N(C)C2=O)c1 (configuration not stated)
inhibition (at 35 µM): 8.6% (inactive)

O=C(O)C(c1ccccc1)N1C(=O)/C(=C\c2ccc(-c3cccc(Cl)c3)o2)SC1=S (configuration not stated)
inhibition (at 35 µM): 76% (active)
inhibition (confirmation repeats, at 20 µM): 126%

NC(=O)c1c(NC(=O)c2ccccc2)sc2c1CCCC2
inhibition (at 35 µM): 3.6% (inactive)

CC1CCCN(S(=O)(=O)c2ccc(-c3ccc(=O)[nH]n3)o2)C1 (configuration not stated)
inhibition (at 35 µM): 3.3% (inactive)

COCCCNC(=O)Cc1ccc(-n2c(C)nc3cccnc32)cc1
inhibition (at 35 µM): 36% (inactive)
inhibition (confirmation repeats, at 20 µM): 12%

CN(C)CCCn1c(=O)n(Cc2ccccc2)c(=O)c2c3c(sc21)CCCCC3
inhibition (at 35 µM): -5.5% (inactive)

CCOC(=O)N1CCN(Cc2nc3cc(NC(=O)CC)ccc3n2CC)CC1
inhibition (at 35 µM): 1.3% (inactive)

O=C(NCCCN1CCOCC1)c1cc(-c2ccccc2F)no1
inhibition (at 35 µM): -8% (inactive)

Cc1ccc(-n2c(O)c(C=Nc3ccc(S(=O)(=O)Nc4ncccn4)cc3)c3ccccc3c2=O)cc1C
inhibition (at 35 µM): -8.1% (active)
inhibition (confirmation repeats, at 20 µM): 94.9%

NC(=O)c1c(NC(=O)CSc2nc(N)cc(=O)[nH]2)sc2c1CCCC2
inhibition (at 35 µM): 9.6% (inactive)

Cc1ccc(NC(=O)Cc2nnc(SCC(=O)Nc3nncs3)n2C)cc1
inhibition (at 35 µM): -10.3% (inactive)

COc1ccc(Cl)cc1NC(=O)CCS(=O)(=O)c1ccc(Br)cc1
inhibition (at 35 µM): 54.8% (active)

O=C(NCCCNCc1ccccc1)c1ccc(/C=N/O)nc1
inhibition (at 35 µM): -3.1% (inactive)

CC1(C)CC(=O)C=C(Nc2ccccc2)C1
inhibition (at 35 µM): 2.3% (inactive)

O=C(CN1C2=NCCN2c2ccccc21)c1cccs1
inhibition (at 35 µM): 88.7% (active)
inhibition (confirmation repeats, at 20 µM): 105%

Cc1ccc(CCCOC(=O)C[N+]2(C)CCCCC2)cc1
inhibition (at 35 µM): 50.6% (active)

S=C(NCc1ccco1)Nc1ccc2c(c1)OCCO2
inhibition (at 35 µM): 76.8% (active)
inhibition (confirmation repeats, at 20 µM): 58.4%

COc1ccc(N(Cc2ccc(N(C)C)cc2)C(=O)c2ccc(S(C)(=O)=O)cc2)cc1
inhibition (at 35 µM): -1.6% (inactive)

N#CC1=C(N)N(c2ccc(F)cc2)C(=O)C1
inhibition (at 35 µM): 97.6% (active)

O=C1CC(N2CCN(c3ccc(F)cc3)CC2)C(=O)N1c1ccccc1 (configuration not stated)
inhibition (at 35 µM): 48.8% (inactive)

COc1ccc(N2CCN(C(=O)Cn3cnc4sc(C)c(S(=O)(=O)N5CCOCC5)c4c3=O)CC2)cc1
inhibition (at 35 µM): -2.8% (inactive)

Cc1cccc(OC(C)C(=O)N2CCc3ccccc3C2)c1 (configuration not stated)
inhibition (at 35 µM): -5.4% (inactive)

O=C(COc1ccc(Cl)cc1)Nc1ccccc1CO
inhibition (at 35 µM): 4.7% (inactive)

CC(C)[C@H](NC(=O)N1CC(=O)Nc2ccccc21)C(=O)N[C@@H](Cc1c[nH]c2ccccc12)C(=O)O
inhibition (at 35 µM): -3.1% (inactive)

CS(=O)(=O)c1sc2nc(-c3ccccc3)cc(-c3ccccc3)c2c1N
inhibition (at 35 µM): 117% (active)

CCOC(=O)C(C)Sc1nnc(CSc2nc3nc(C)cc(C)n3n2)o1 (configuration not stated)
inhibition (at 35 µM): 2.5% (inactive)

Cc1cc(F)ccc1S(=O)(=O)N1CCCOC1CNC(=O)C(=O)NCCC1=CCCCC1 (configuration not stated)
inhibition (at 35 µM): 0.9% (inactive)

O=C1CCC(C(=O)N2CCCCO2)CN1Cc1cccc(C(F)(F)F)c1 (configuration not stated)
inhibition (at 35 µM): 4.6% (inactive)

COc1ccc(NC(=O)c2cccc3c2C(=O)N(CC2CCCO2)C3)cc1OC (configuration not stated)
inhibition (at 35 µM): -2% (inactive)

CC(C)[C@@H](C(=O)O)N(Cc1cccc(CN([C@H](C(=O)O)C(C)C)S(C)(=O)=O)c1)S(C)(=O)=O
inhibition (at 35 µM): 4.8% (inactive)

Cc1c(CCC(=O)O)c(=O)oc2cc3occ(-c4ccccc4)c3cc12
inhibition (at 35 µM): 32.6% (inactive)

CCN(C(=O)CSc1nnc(-c2ccncc2)o1)c1ccccc1
inhibition (at 35 µM): -2.5% (inactive)

COc1ccccc1-n1c(-c2cc(-c3ccco3)[nH]n2)n[nH]c1=S
inhibition (at 35 µM): 39% (active)
inhibition (confirmation repeats, at 20 µM): 56.9%

O=C(COc1ccc([N+](=O)[O-])cc1)Nc1ccc(N2CCCC2)cc1
inhibition (at 35 µM): 7% (inactive)

COc1ccc(CNC(=O)C(Cc2ccccc2)n2cccc2)cc1 (configuration not stated)
inhibition (at 35 µM): 9.5% (inactive)

Cc1cccc(C(=O)N2CCCC(Nc3ccc(C(C)C)cc3)C2)n1 (configuration not stated)
inhibition (at 35 µM): 6.3% (inactive)

CCN1C(=O)/C(=c2\s/c(=C3\Sc4ccccc4N3C)c(=O)n2C)N(C)C1=S
inhibition (at 35 µM): -6.7% (inactive)

Cc1ccc(CCCOC(=O)C[N+]2(C)CCCC2)cc1
inhibition (at 35 µM): 2.4% (inactive)
